# G9a block: blocks human histone lysine methyltransferase G9a; G9a H3K9 monomethylation, AlphaScreen, 2 h; 350,000 tested, 8.8% active; Potency, µM (doses to about 102 µM), most hits filed as inhibitors; further: nearly all actives have a fitted effect of over 75% in size
#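 Using a bead-based AlphaScreen, monomethylated H3K9 product from 2 h room-temperature reactions (G9a 20 nM, peptide 500 nM, SAM 20 uM) was detected with 0.5 ug/mL rabbit anti-H3K9me1 antibody.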
# BAZ2B block: blocks human BAZ2B. Q9UIF8. AlphaScreen BAZ2B-H3K14Ac peptide displacement. Potency, µM (series often up to 114 µM), usual class: inhibitors. 360,000 tested, 4.4% active; further: nearly all actives have a fitted effect of over 60% in size
#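 Complex of BAZ2B and biotin-H3K14Ac (50 nM apiece) forms over 30 min at RT, then faces library compounds up to 110 uM for another 30 min; AlphaScreen beads added, 20 min dark incubation, luminescence read.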
# HP1b binding inh: HP1-beta chromodomain-methylated histone interaction inhibition; P83916; AlphaScreen HP1-beta / biotin-H3K9me3 peptide binding; Potency, µM (titrated, usually from 114 µM), usual class: inhibitors; 390,000 tested, 0.56% active; further: nearly all actives have a fitted effect of over 70% in size
#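 HP1-beta protein (50 nM final) preincubated 30 min at room temperature with biotinylated H3(1-18)K9me3 peptide (50 nM) in PBS pH 7.4, 0.01% Tween-20, then compound added for 30 min. AlphaScreen streptavidin donor/nickel chelate acceptor beads (10 ug/mL final), 30 min dark, luminescence read.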
# JMJD2A Tudor inh: inhibitors of human JMJD2A Tudor domain | O75164 | AlphaScreen JMJD2A-Tudor / H3K4me3 peptide binding | Potency, µM (top dose mostly 114 µM), hits mostly inhibitors | 390,000 tested, 4.4% active | AID 504339; further: nearly all actives have a fitted effect of over 50% in size
# PLK1 PBD block: blocks phosphopeptide binding to human PLK1 polo-box domain; Plk1 PBD binding of FITC phosphopeptide, fluorescence polarization; Potency, µM, hits mostly inhibitors; 360,000 tested, 2.8% active; AID 720504; further: series mostly up to about 57 µM; nearly all actives have a fitted effect of over 65% in size
# ALOX12 inh: inhibitors of human 12S-lipoxygenase ALOX12; Potency, µM (titrated, usually from 108 µM), usual class: inhibitors; 580,000 tested, 1.1% active; AID 1671190; purified 12hLO, xylenol orange hydroperoxide absorbance
#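 Purified human 12hLO at 150 nM in 25 mM Hepes, 0.01% Triton X-100, pH 7.0, preincubated 15 min at room temperature with compound. Reaction started with 40 uM arachidonic acid, 30 min at room temperature. Hydroperoxide measured by Fe-xylenol orange, 573/405 nm absorbance ratio.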
# Numbers stand for hits; . = inactive; ? = inconclusive; / = no result shown; [ ] = remark or other dose. A selection: hits, their analogues and other compounds. The true share with any hit is near 9%. The call rests on the fitted dose curve; in most records, active means well fitted curve in the direction sought with a large enough effect; inconclusive means small, poorly fitted or top-dose-only effect, or another doubt; inactive means no such curve, though single readings can be large; an effect the other way counts as inactive or inconclusive.
SMILES,G9a block,BAZ2B block,HP1b binding inh,JMJD2A Tudor inh,PLK1 PBD block,ALOX12 inh
CC(C)[C@H](NC(=O)c1ccco1)C(=O)Nc1ccc(N2CCCCCC2)cc1,/,/,/,/,.,.
CCOC(=O)COn1c(=O)c(-c2ccc(OC)cc2)[n+]([O-])c2ccccc21,.[2.33 µM],.,.,.,.,.
COc1cc(S(=O)(=O)NCc2ccc(F)cc2)ccc1-n1cnnn1,.,.,.,.,.,.
CCOC(=O)Cn1c(=O)cc(C)c2ccccc21,.,.,?,12.6µM,3.36µM,.
CCOC(=O)C1(C)/C(=N/Nc2ccc(S(N)(=O)=O)cc2)C(=O)C(=O)N1c1ccccc1 (stereo not given),35µM,.,.,.,.,.
CCOC(=O)[C@H]1[C@H]2COc3ccc(Cl)cc3[C@@H]2N2C(=O)c3cc(OC)ccc3NC(=O)[C@@]12C,.[2.33 µM],.,.,.,.,.
COCCN(C(=S)Nc1c(C)cc(C)cc1C)C(C)c1cccnc1 (stereo not given),7.1µM,.,?,.,6µM,.
CC(C)CNc1nc(SCC(=O)Nc2ccccc2)nc(N2CCOCC2)n1,.,?,.,.,.,.
O=C(Nc1ccccc1)O[C@@H]1CO[C@H]2[C@@H]1OC[C@@H]2NC(=S)Nc1ccccc1,/,/,/,/,/,70.8µM
O=C1NC(=O)/C(=C/c2ccc(-c3cccc([N+](=O)[O-])c3)o2)S1,/,?,.,?,?,.
N#Cc1cccc(CN2CCc3ncc(C(=O)NCc4ccccc4)n3CC2)c1,/,/,/,/,/,.
CCCn1nnnc1NCc1ccc(N2CCCC2)cc1,3.55µM,.,.,.,.,?
NC(=O)NC[C@@H]1CC[C@@H](Cc2ccc(-c3ccccc3)cc2)O1,/,/,.,.,.,/
CS(=O)(=O)Nc1ccccc1CNC(=O)CC1CCCCC1,/,/,/,/,/,.
N#C/C(=C\c1cccs1)C(=O)Nc1ccccn1,56µM,.,.,.,.,.
CCn1nc(C)c(NS(=O)(=O)c2ccc(C)cc2)c1C,.,.,.,.,.,.
O=C(O)CCNC(=O)c1ccc(N=Nc2ccc(O)c(C(=O)O)c2)cc1,.,/,/,/,/,34.3µM
Cc1cnc(C=NNC(N)=S)c2cccc(N)c12,/,/,?,50µM,24µM,?
COc1ccccc1C1CC(c2c(-c3ccccc3)c3cc(Cl)ccc3[nH]c2=O)=NN1S(C)(=O)=O (stereo not given),?,.,.,.,.,.
COc1ccc(C2OC(CCc3ccccc3)CC3=C2C(=O)OC(C)(C)O3)cc1 (stereo not given),/,/,/,/,.,.
NNc1nc(C(F)(F)F)nc2ccccc12,32µM,.,.,.,.,.
CC(=O)Oc1c(/C=C(\C#N)C(N)=O)[nH]c2ccccc12,11µM,.,.,.,.,?
COc1cccc(-c2nn(-c3ccccc3)cc2CN(C)Cc2c(C)nc3ccccn23)c1,?,.,.,56µM,.,.
Clc1ccc(OCCCCN2CCCCC2)cc1,10µM,50µM,?,1µM,.,/
CC(=O)c1ccc(NC(=O)c2noc3c2CCCCC3)cc1,56.2µM,.,.,.,.,.
SMILES,G9a block,BAZ2B block,HP1b binding inh,JMJD2A Tudor inh,PLK1 PBD block,ALOX12 inh
COc1ccc(CCNc2oc(COc3cccc(C)c3)nc2C#N)cc1OC,14µM,?,?,?,/,?
CCOC(=O)C1=C(C)N(c2ccc(C)cc2)C(=O)/C1=C\c1cccs1,/,10µM,?,12.6µM,.,.
Cc1ccc(S(=O)(=O)NCC(=O)OCC(=O)NCc2ccc3c(c2)OCO3)cc1,56µM,.,.,.,.,.
O=C(Nc1ccccc1F)c1ccc(CN2CCN(c3ccccc3)CC2)cc1,79µM,.,.,?,.,.
O=C(CSc1ccc(-c2ccco2)nn1)NCCc1ccccc1,35µM,.,.,.,.,.
Cc1ccc(Nc2c(-c3ccsc3)nc3cccc(C)n23)cc1,?,?,?,50µM,/,.
COC(=O)[C@H](Cc1ccccc1)NC(=O)NCCC1=CCCCC1,?,.,.,.,.,.
CC(C)n1c(O)c(N=NC(=O)c2ccccc2NS(=O)(=O)c2cccs2)c2ccccc21,.,?,.,14µM,17µM,.
COc1ccc2[nH]c(CO)cc2c1,/,/,/,/,/,25µM
CCc1ccc(C(=O)COC(=O)CNC(=O)c2ccc(N3C(=O)c4ccccc4C3=O)cc2)cc1,.[0.0925 µM],?,.,.,.,.
O=C(NCCN1CCOCC1)c1ccc(N2CCCC2)c([N+](=O)[O-])c1,.,.,.,.,.,.
COc1cc(OC)c(C(=O)Nc2ncn[nH]2)cc1OC,/,/,.,50µM,.,.
Brc1ccc(-c2noc(Cc3cccs3)n2)o1,/,/,/,/,/,25.1µM
NC(=O)CSc1nnc(-c2cccc(S(=O)(=O)N3CCCCC3)c2)o1,.,.,.,.,.,.
O=C1/C(=C/c2ccncc2)CCc2ccccc21,.,.,.,.,.,.
O=[N+]([O-])c1ccc(NC(=S)N2CCN(S(=O)(=O)c3ccccc3)CC2)cc1,50µM,.,.,?,.,.
CSCCOC(=O)c1[nH]c2c(c1C)C(=O)CC(c1ccco1)C2 (stereo not given),22µM,45µM,?,35µM,.,.
CCn1cc(CNC(=O)NC2CCCCC2)c(C)n1,.,.,.,.,.,.
Fc1ccc(Nc2nc(-c3cccnc3)cs2)cc1,.,.,.,.[11.4 µM],.,.
COc1ccc(CN2COc3ccc4c(C)cc(=O)oc4c3C2)cc1,.,.,.,.,/,.
CC(=O)c1ccc(C#CC(C)(C)O)s1,13µM,.,.,.,.,.
CCCN(C(=O)c1nn(-c2ccc(OC)c(Cl)c2)c(=O)c2c1c1ccccc1n2C)c1ccccc1F,.,/,.,.,/,.
CC1(OC(=O)c2ccco2)C(=O)C=C2C=C(C3CC3)OC=C2C1=O (stereo not given),/,/,.,?,?,45µM
CCn1c(C)nnc1SCC(=O)NC1CCCCCC1,/,.,.,.,.,.
Cc1c(CNC(=O)c2cnn3c2NC(c2ccccc2)CC3C(F)(F)F)cnn1C (stereo not given),.,.,.,.,.,.
OC1(c2csc(CN3CCOCC3)n2)CCN(Cc2ccc(F)cc2)CC1,/,/,/,/,/,.
Cc1cc(C)cc(Nc2nc(-c3ccc(S(=O)(=O)N4CCCC4)cc3)cs2)c1,?,?,.,?,.,.
CCC(=O)Nc1ccc(N2CCOCC2)c(S(=O)(=O)Nc2ccc(Cl)cc2)c1,?,.,?,79µM,7.5µM,?
CCOC(=O)N1CCN(C(=O)C[C@H]2C[C@@]3(C(=O)OC)C(=C[C@H](C(C)(C)C)O[C@@H]3C)N(CCC3=CCCCC3)C2=O)CC1,/,/,/,/,/,.

# Compound activity as filed in PubChem.
